This is a sample that favours compounds with a hit; in the whole collection about 3.1% have one here.
TRPM1 prom inh = inhibitors of MITF-driven TRPM1 promoter in melanoma cells. SK-MEL-5 TRPM1 promoter luciferase, 24 h. inhibition, % at 12.5 µM. actives 0.83% (n = 330,000);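 active = mean inhibition across replicates of 60% or more, whatever share of single replicates reaches that level; inconclusive = some that reach 60%, reason not given; inactive = mean inhibition across replicates below 60%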
ABHD5-PLIN5 inh = blocks binding of human ABHD5 to perilipin-5. actives 0.78% (n = 360,000). AID 602281. Split G. princeps luciferase complementation, luminescence, 4 h. Q00G26+Q8WTS1. inhibition, % at 4 µM;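 active = inhibition above the mean inhibition across every tested compound plus 3 SD, cut at about 22% in these data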
Target sequence (Q00G26 whole entry, looked up): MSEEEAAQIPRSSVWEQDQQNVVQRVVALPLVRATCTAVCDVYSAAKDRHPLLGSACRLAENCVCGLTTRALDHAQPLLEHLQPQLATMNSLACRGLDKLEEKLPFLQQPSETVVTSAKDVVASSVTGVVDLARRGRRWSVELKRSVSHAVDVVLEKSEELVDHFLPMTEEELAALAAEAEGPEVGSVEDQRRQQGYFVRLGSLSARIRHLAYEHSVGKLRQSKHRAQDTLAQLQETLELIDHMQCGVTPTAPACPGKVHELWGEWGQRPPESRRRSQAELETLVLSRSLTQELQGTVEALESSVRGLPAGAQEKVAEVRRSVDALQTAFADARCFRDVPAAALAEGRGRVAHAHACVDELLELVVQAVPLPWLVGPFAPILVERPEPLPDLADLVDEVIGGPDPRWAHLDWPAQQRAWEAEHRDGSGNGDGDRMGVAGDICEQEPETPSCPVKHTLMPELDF
Target sequence (Q8WTS1 whole entry, looked up): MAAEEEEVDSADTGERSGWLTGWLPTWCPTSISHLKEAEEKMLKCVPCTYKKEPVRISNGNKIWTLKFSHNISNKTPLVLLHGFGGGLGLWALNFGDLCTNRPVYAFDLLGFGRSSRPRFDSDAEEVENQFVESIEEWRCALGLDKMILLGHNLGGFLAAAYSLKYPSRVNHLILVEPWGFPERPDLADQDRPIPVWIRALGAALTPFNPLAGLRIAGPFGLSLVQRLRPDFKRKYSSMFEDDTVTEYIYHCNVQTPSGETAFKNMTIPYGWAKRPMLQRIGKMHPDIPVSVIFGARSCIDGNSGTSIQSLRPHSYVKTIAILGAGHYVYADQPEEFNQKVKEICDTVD
Peg3 prom inh-1 = inhibitors of Peg3 promoter | HeLa PEG-Prom luciferase reporter, luminescence, overnight | inhibition, % at 20 µM | actives 1.7% (n = 360,000) | AID 588405;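 active = inhibition of at least 50% at 20 µM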
HIF-2a block = blocks HIF-2a reporter activity. actives 0.72% (n = 360,000). 786-0 RCC cells HIF-2a reporter, luciferase luminescence, overnight. AID 624352. inhibition, % at 18.8 µM;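 active = inhibition of the luminescence signal of 40% or more relative to plate controls, in a single-dose primary screen at 18.75 µM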
CF NFkB inh = blocks PAF-induced NF-kB reporter in cystic fibrosis cells; KKLEB NF-kB-GFP reporter, GFP fluorescence overnight; AID 588850; inhibition, % at 5 µM; actives 0.86% (n = 360,000);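 active = at least 50% inhibition at 5 µM, scaled per plate between neutral and stimulator controls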;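 also: PAF is a Pseudomonas aeruginosa culture filtrate used as stimulus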
KKLEB tox = reduces viability of KKLEB cystic fibrosis airway cells; KKLEB CF airway cells viability, ATPlite luminescence, overnight; hits give low values; cells stimulated with P. aeruginosa culture filtrate; activity change (cytotoxicity), % at 5 µM; actives 0.36% (n = 360,000); AID 602141;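 active = corrected activity change at or below -50% at 5 µM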
Peg3 prom inh-2 = Peg3 promoter inhibition confirmation. shares compounds with Peg3 prom inh-1. HeLa PEG-Prom luciferase reporter, luminescence, overnight. inhibition, % at 20 µM. actives 84% (n = 1,300);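 active = at 20 µM dose, 40% or more inhibition averaged across four replicates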
A number is an active result; – = inactive; ? = inconclusive; · = no result given.

SMILES	TRPM1 prom inh	ABHD5-PLIN5 inh	Peg3 prom inh-1	HIF-2a block	CF NFkB inh	KKLEB tox	Peg3 prom inh-2
COc1cccc(NC(=O)CNC(=O)c2ccccc2)c1	–	–	–	–	–	–	·
COc1ccc2[nH]c3c(=O)n(N)c(=O)[nH]c3c2c1	–	–	–	–	–	–	·
COc1ccc(N(Cc2cc3cc(OC)ccc3[nH]c2=O)S(=O)(=O)c2ccc(NC(C)=O)cc2)cc1	–	–	62	–	80	-101	61
Cc1cc(C)c(NC(=O)CSc2nc3ccc(NC(=O)CSc4nnnn4-c4ccccc4)cc3s2)c(C)c1	–	–	84	–	71	-67	–
O=C(CNC(=O)C(c1ccccc1)c1ccccc1)N/N=C/c1ccc(O)cc1O	–	–	51	–	–	–	65
Cc1cccc(NC(=O)c2oc3ccc(S(=O)(=O)N4CCOCC4)cc3c2C)c1C	–	–	53.8	–	–	–	55.7
COc1cccc(C(=O)O/N=C(\N)c2ccccn2)c1	84	–	87	–	–	–	69
Cc1ccc(NC(=O)CNc2ccc(N3CCOCC3)cc2)cc1S(=O)(=O)N(C)C	–	–	–	–	–	–	·
O=P(C(=NCCO)NO)(N1CCOCC1)N1CCOCC1	–	–	–	–	–	–	·
NC(N)=N/N=C/c1ccc(Cl)cc1Cl	–	–	69	–	–	–	83
O=C(CCCN1C(=O)/C(=C/c2ccccc2Cl)SC1=S)NNC(=O)c1ccc(Cl)cc1Cl	–	–	65.9	73.4	–	–	42.7
CCOC(=O)CN(C(=O)CSc1nnc2c(n1)[nH]c1ccc(F)cc12)c1ccccc1	–	–	56	–	–	–	49
CC(C)(C)OC(=O)[C@H](CCCCN)NC(=O)c1nc[nH]c1C(=O)N[C@@H](CCCCN)C(=O)OC(C)(C)C	–	–	–	–	–	–	·
CCOc1cccc2sc(N(CCCN(C)C)C(=O)c3ccc(S(=O)(=O)N4CCc5ccccc5C4)cc3)nc12	–	–	–	–	–	–	·
O=C(NCc1ccccc1)c1ccc(CS(=O)Cc2cccc(Cl)c2)o1 (stereo not given)	·	–	–	–	–	–	·
COc1ccc2oc(CS(=O)c3ccccc3)c(C(=O)O)c2c1 (stereo not given)	–	–	–	–	–	–	·
CC(=O)CCc1ccc(Oc2nc(-c3cccnc3)nc3ccccc23)cc1	–	–	66	–	–	–	–
Cc1cc(C)c(NC(=O)Cn2c([N+](=O)[O-])cnc2C)c(C)c1	–	–	–	–	–	–	·
O=C(NC(=O)c1ccccc1)Nc1ccccn1	81.3	–	90.2	75.2	–	–	76.8
O=C1C=C(c2ccc(Cl)c(C(F)(F)F)c2)C[C@@H](c2ccc(Cl)cc2)C1	–	–	–	–	–	–	·
COc1ccc(NC(=O)c2cc3c(Cl)nc4ccccc4c3s2)c(OC)c1	–	–	52.4	–	–	–	–
Cc1ccc(C)c(-n2cc(CN3CCCN(C=O)CC3)c(-c3ccccc3)n2)c1	–	–	–	–	–	–	·
COC(=O)c1c(N)sc(C(=O)NCCc2ccccc2)c1C	63	–	78	66	–	–	65
COP1(=O)C=C[C@H](N(Cc2ccccc2)S(=O)(=O)c2ccccc2[N+](=O)[O-])[C@@H](C)O1 (stereo not given in full)	–	–	–	–	–	–	·
N#Cc1cccnc1N1CCN(C(C(=O)NC2CCCC2)c2ccco2)CC1 (stereo not given)	·	–	·	–	·	·	·
Cc1ccc2c(c1)sc(=NC(=O)C1CC1)n2C	–	–	–	–	–	–	·
O=C(CN(c1ccc(Cl)cc1)S(=O)(=O)c1ccc(Cl)c([N+](=O)[O-])c1)NCCc1ccccc1	–	–	87	–	–	–	–
Cc1ccc(C2(CCNCc3ccc(N(C)C)cc3)CCOC(C(C)C)C2)cc1 (stereo not given)	–	–	56.3	–	–	–	62.9
CCn1cc(C(=O)NCCC(C)C)c(=O)c2cc(F)c(N3CCN(C(=O)c4ccco4)CC3)cc21	–	–	63.5	–	–	–	48.5

Source: PubChem (several laboratories)
